T cruzi growth-1 = blocks T. cruzi growth in NIH3T3 culture. inhibition, % at 8.34 µM. T. cruzi beta-gal in NIH3T3, GalScreen luminescence, 90 h. hit rate 5.9% among 77,000;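 active = mean inhibition above about 93%, with at least 55% of replicates each passing it, limit read from the data, passing the limit was not always enough; inconclusive = only one of those two conditions holds; inactive = neither condition holds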
C diff growth = inhibitors of Clostridium difficile growth; Clostridium difficile clinical isolate growth, OD600, 24 h; active compounds read low; growth activity, negative = inhibition, % at 16 µg/mL (by protocol); hit rate 0.25% among 86,000;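 active = mean growth activity at or below -80% and every replicate also at or below -80%; inconclusive = mean at or below -80% but some replicate above -80%; inactive = mean growth activity above -80%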;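 also: 0% = DMSO wells and -100% = levofloxacin 16 µg/mL wells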
Pf Dd2 growth = inhibitors of Plasmodium falciparum Dd2 growth; P. falciparum Dd2 growth, SYBR Green, 72 h; active compounds read low; activity change, % at 10 µM; hit rate 2.3% among 94,000; AID 1159554; in the data active = activity change below about -80%; inconclusive = no clear call, values can overlap the other calls
T cruzi growth-2 = inhibitors of T. cruzi proliferation | shares compounds with T cruzi growth-1 | T. cruzi beta-gal in NIH3T3, GalScreen luminescence, 90 h | inhibition, % at 8.35 µM | hit rate 72% among 5,600;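 active = mean replicate inhibition above about 95% and at least 55% of replicates individually reaching it, limit read from the data; inconclusive = only one of the two criteria is met; inactive = neither criterion is met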
T cruzi growth-3 = Trypanosoma cruzi proliferation inhibition; shares compounds with T cruzi growth-1; T. cruzi beta-gal in NIH3T3, GalScreen luminescence, 90 h; inhibition, % at 2.09 µM; hit rate 21% among 5,600; AID 651740;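 active = mean inhibition above about 95%, with at least 55% of replicates also reaching it, limit read from the data; inconclusive = meets just one of the two conditions; inactive = meets neither condition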;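 also: plate controls were neutral control median for no effect and positive control median for full effect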
NIH3T3 tox = NIH/3T3 (mouse) viability loss; AID 651742; shares compounds with T cruzi growth-1; NIH/3T3 viability, CellTiter-Glo ATP luminescence, 90 h; cytotoxicity (signal decrease), % at 8.35 µM; hit rate 14% among 5,600;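 active = mean signal decrease across replicates above about 35% based on untreated-well scatter, with enough replicates individually passing, limit read from the data; inconclusive = no rule stated though some were filed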;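 also: 0% = median of neutral control wells and 100% = median of positive control wells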
3T3 cytotox 2 = NIH/3T3 (mouse) viability loss; NIH/3T3 viability, CellTiter-Glo ATP luminescence, 90 h; AID 651744; shares compounds with T cruzi growth-1; inhibition, % at 24.9 µM; hit rate 56% among 5,600;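 active = mean loss of cell viability signal at or above a set limit, and enough replicates individually reaching it; inconclusive = meets only the mean limit or only the replicate share; inactive = meets neither condition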;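 also: 0% = median of neutral control wells and 100% = median of positive control wells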
An asterisk follows results filed as active; ? = inconclusive; . = no result shown; ! = repeats disagree. Hits are enriched below; roughly 6.7% of the tested compounds scored in any of these assays.

SMILES	T cruzi growth-1	C diff growth	Pf Dd2 growth	T cruzi growth-2	T cruzi growth-3	NIH3T3 tox	3T3 cytotox 2
CNC[C@@H]1Oc2ccc(NS(C)(=O)=O)cc2C(=O)N([C@H](C)CO)C[C@H]1C	19	0	-6	.	.	.	.
C[C@@H]1CCCCO[C@@H](CN(C)CC2CCCCC2)[C@@H](C)CN([C@H](C)CO)C(=O)c2cc(NC(=O)Nc3ccc(C(F)(F)F)cc3)ccc2O1	102	-10	-44	.	.	.	.
C[C@H](CO)N1C[C@H](C)[C@H](CN(C)C(=O)Nc2ccc(C(F)(F)F)cc2)Oc2c(NC(=O)Nc3ccc(C(F)(F)F)cc3)cccc2C1=O	44	23	-53	.	.	.	.
CNC[C@H]1OCCCC[C@H](C)Oc2ccc(NC(=O)c3ccccc3)cc2C(=O)N([C@H](C)CO)C[C@@H]1C	?	-2	5	99*	-1	25	8
N#C[C@@H]1[C@@H](c2ccc(C3=CCCC3)cc2)[C@H](CO)N1C(=O)c1cccc(F)c1	62	11	10	.	.	.	.
N#C[C@@H]1[C@@H](c2ccc(-c3ccccc3)cc2)[C@@H](CO)N1C(=O)Cc1ccncc1	93	-2	-8	.	.	.	.
C[C@@H]1CN([C@@H](C)CO)C(=O)c2cc(NC(=O)C3CCCCC3)ccc2O[C@@H](C)CCCCO[C@@H]1CN(C)S(=O)(=O)c1ccccc1	38	-2	-51	.	.	.	.
C[C@@H]1CCCCO[C@@H](CN(C)C(=O)Nc2ccccc2)[C@H](C)CN([C@H](C)CO)C(=O)c2cc(NS(=O)(=O)c3ccccc3)ccc2O1	.	.	-57	.	.	.	.
C[C@H](CO)N1C[C@H](C)[C@H](CN(C)Cc2ccccc2)Oc2cc(C#CC(C)(C)O)ccc2S1(=O)=O	60	-5	-16	.	.	.	.
C[C@@H]1CN([C@@H](C)CO)C(=O)c2cc(NC(=O)Nc3ccc(F)cc3)ccc2O[C@@H](C)CCCCO[C@@H]1CN(C)S(=O)(=O)c1ccccc1	103*	10	-84*	70	-13	7	10
C[C@@H]1CN([C@H](C)CO)C(=O)c2cc(NC(=O)Cn3cnnn3)ccc2O[C@@H]1CN(C)C(=O)Nc1ccc(C(F)(F)F)cc1	-39	0	6	.	.	.	.
COc1ccc2c3c(n(C)c2c1)[C@@H](CO)N(C(=O)C1CCC1)CC31CN(C)C1	.	-6	5	.	.	.	.
COc1cccc(C#Cc2cnc3c(c2)C(=O)N([C@H](C)CO)C[C@H](C)[C@@H](CN(C)C(=O)C2CCCCC2)O3)c1	101*	28	-87*	110*	39	-4	103*
C[C@H](CO)N1C[C@H](C)[C@H](CN(C)C(=O)[C@H](Cc2ccccc2)N(C)C)OCc2ccccc2-c2c(n(C)c3ccccc23)C1=O	?	6	-17	88	35	16	?
O=C1N[C@@H](Cc2ccccc2)COCc2cn(nn2)CC[C@@H]1Cc1ccccc1	.	7	.	.	.	.	.
C[C@@H]1CCCCO[C@@H](CN(C)S(=O)(=O)c2cccs2)[C@H](C)CN([C@@H](C)CO)C(=O)c2cc(N(C)C)ccc2O1	33	-1	.	.	.	.	.
C[C@@H]1CN([C@@H](C)CO)C(=O)c2cccc(NC(=O)c3ccc(-c4nccs4)cc3)c2O[C@H]1CN(C)S(=O)(=O)c1ccccc1	28	10	9	.	.	.	.
C[C@H]1CN([C@@H](C)CO)C(=O)c2cc(C#Cc3ccccn3)cnc2O[C@H]1CN(C)Cc1ccccc1	55	-4	-7	.	.	.	.
COc1ccc2c3c(n(C)c2c1)[C@@H](CO)N(C(=O)c1ccccc1)CC31CN(C(=O)c2ccccc2)C1	.	-6	-32	.	.	.	.
COc1ccc(CNC(=O)C[C@@H]2CC[C@@H]3[C@H](COc4ccc(NC(=O)C5CC5)cc4C(=O)N3C)O2)cc1	-13	-2	-7	.	.	.	.
COc1ccccc1NC(=O)N[C@H]1CC[C@H](CCn2cc(-c3ccccc3OC)nn2)O[C@@H]1CO	149*	7	27	20	22	1	?
Cc1ccccc1-c1ccc([C@H]2[C@@H](CO)N3CCCCN(C(=O)Nc4cccc(F)c4)C[C@@H]23)cc1	87	10	23	.	.	.	.
CC(=O)N(C)C[C@@H]1Oc2cc(C3=CCCC3)ccc2S(=O)(=O)N([C@@H](C)CO)C[C@H]1C	7	4	.	.	.	.	.
C[C@@H]1CN([C@@H](C)CO)C(=O)c2cc(N(C)C)ccc2O[C@H]1CN(C)C(=O)NC1CCCCC1	-11	-1	5	.	.	.	.
C[C@H](CO)N1C[C@H](C)[C@H](CN(C)S(=O)(=O)c2ccccc2)Oc2c(NC(=O)Nc3ccc(C(F)(F)F)cc3)cccc2C1=O	42	.	-1	.	.	.	.
SMILES	T cruzi growth-1	C diff growth	Pf Dd2 growth	T cruzi growth-2	T cruzi growth-3	NIH3T3 tox	3T3 cytotox 2
CC(C)CC#Cc1ccc([C@H]2[C@@H](CO)N3CCCCN(S(=O)(=O)c4ccc(F)cc4)C[C@H]23)cc1	63	-4	-68	.	.	.	.
COc1cccc(-c2ccc3c(c2)[C@H]2[C@H](CCN2C(=O)CN2CCOCC2)[C@@H](CO)N3)c1	?	-9	-16	87	34	-9	-2
O=C(Nc1cccc(F)c1)N[C@H]1CC[C@H](CCNS(=O)(=O)c2cccc(Cl)c2)O[C@H]1CO	163*	.	3	103*	30	-15	-1
Cc1ccc(S(=O)(=O)N(C)C[C@H]2Oc3ccc(NS(=O)(=O)c4ccc(Cl)cc4)cc3C(=O)N([C@H](C)CO)C[C@H]2C)cc1	100*	-3	11	96*	13	28	36*
CNC[C@@H]1OCCCC[C@H](C)Oc2ccc(NC(=O)Cc3ccccc3)cc2C(=O)N([C@@H](C)CO)C[C@@H]1C	99*	1	-2	-25	-12	-26	-4
O=C(c1ccccc1)N1[C@H](CO)[C@H](c2ccccc2)C12CN(CCC(F)(F)F)C2	.	11	-14	.	.	.	.
O=C(Nc1ccccc1)N1CCCCN2[C@H](CO)[C@H](c3ccc(C#Cc4ccccn4)cc3)[C@H]2C1	104*	12	-25	99*	61	-8	13
O=C(C[C@@H]1C[C@@H]2c3cc(NC(=O)Nc4ccc(C(F)(F)F)cc4)ccc3O[C@@H]2[C@@H](CO)O1)NCc1ccc(Cl)cc1	112*	.	-45	109*	24	-21	-1
C[C@@H]1CCCCO[C@H](CN(C)S(=O)(=O)c2ccc(Cl)cc2)[C@@H](C)CN([C@H](C)CO)C(=O)c2cc(NC(=O)Nc3ccc(C(F)(F)F)cc3)ccc2O1	112*	4	-61	102*	108*	17	31*
C[C@H]1CN([C@@H](C)CO)S(=O)(=O)c2ccc(-c3cccc(F)c3)cc2O[C@@H]1CN(C)S(=O)(=O)c1ccc(F)cc1	127*	3	-12	105*	104*	57*	38*
Cc1cccc(-c2ccc([C@H]3[C@H](CO)N4CCCCN(S(=O)(=O)c5cccc(C)c5)C[C@@H]34)cc2)c1	98*	21	-26	91	101*	115*	106*
O=C(N[C@H]1CC[C@H](CCn2cc(C3(O)CCCC3)nn2)O[C@@H]1CO)C1CCCCC1	-52	-1	13	.	.	.	.
C[C@H](CO)N1C[C@H](C)[C@H](CN(C)C(=O)Nc2cc(F)ccc2F)Oc2cc(-c3cccc(C#N)c3)ccc2S1(=O)=O	.	-1	-13	.	.	.	.
COCC(=O)N(C)C[C@H]1Oc2ncc(-c3ccc(C#N)cc3)cc2C(=O)N([C@@H](C)CO)C[C@@H]1C	.	-1	51	.	.	.	.
C[C@H](CO)N1C[C@H](C)[C@@H](CN(C)C(=O)Nc2ccc(C(F)(F)F)cc2)OCCCC[C@H](C)Oc2ccc(NC(=O)Nc3ccc(C(F)(F)F)cc3)cc2C1=O	112*	1	-75	112*	109*	-8	1
CO[C@@H]1CN(C)C(=O)c2cc(NC(=O)c3nc4ccccc4s3)ccc2OC[C@H](C)N(Cc2ccncc2)C[C@H]1C	88	-4	.	.	.	.	.

Compound activity (PubChem BioAssay)
